# Laboratory results reported in PubChem BioAssay.
# Several values for one entry are separate records, joined by “and”; a condition that tells them apart may be missing. Identical values can stand only once. Inconclusive results are not listed. For part of these data: Potency and affinity values are given separately. Activity calls are given as the source filed them.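 How the source made its calls, unless noted: active means compounds killing one labelled cell type while sparing the other, by normalised counts and ratio limits, not self-fluorescent; inactive means the rest.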
# How the values were obtained:
# [1] = polyglutamine-triggered caspase-3 activation inhibitors, cell-based (AID 1583); settings: polyglutamine-induced caspase-3 activation, cell assay; stronger effect = higher value;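 tested at 10 µM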
# [2] = suppressors of polyQ aggregation in yeast, 75Q-TubU reporter (AID 1593); settings: Yeast 75Q polyglutamine aggregation reporter
# [3] = rescue of polyQ-huntingtin neuronal dysfunction in worms, whole organism, C. elegans mechanosensory neurons, N-terminal huntingtin (AID 1599); settings: touch response, stronger effect = higher value
# [4] = inhibitors of mitochondrial cytochrome c release, biochemical, purified mitochondria (AID 1603); settings: stronger effect = lower value;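 further: mouse liver mitochondria challenged with calcium chloride; signal normalized to the plate average as 100%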
# [5] = inhibitors of polyQ protein aggregation (AID 1604); settings: polyglutamine-induced protein aggregation inhibition assay; stronger effect = higher value; tested at 2.5 µM
# [6] = enhancers of glutamate uptake in motor neurons, MN-1 cell line (AID 1612); settings: MN-1 motor neuron cells, stronger effect = higher value;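 further: tested at 1 µM final; 0% = mean of DMSO vehicle wells on each plate; positive means more glutamate uptake than control and negative means less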
# [7] = reducers of polyQ inclusions in PC12 cells, cell-based, NGF-treated PC12, GFPQ80 (AID 1614); settings: PC12 NGF-treated GFP-polyQ80 inclusion reduction;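 further: lower means fewer inclusions and 0 means no inclusions at all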
# [8] = suppressors of polyglutamine aggregation in yeast, 75Q-TubH (AID 1616); settings: S. cerevisiae 75Q-TubH polyglutamine aggregation suppression; stronger effect = higher value
# [9] = liver-stage malaria parasite growth inhibition, primary screen, cell-based, HepG2, luciferase luminescence, HepG2 viability (AID 624349; in the data active means parasite load remaining mostly below about 12%, no sharp cut-off; inactive means mostly above about 10%;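 further: 100% = mean of DMSO negative control wells on the same plate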); settings: P. berghei liver stage in HepG2, luciferase luminescence, concentration not given here; parasite load remaining: stronger effect = lower value; viability: measured here: HepG2 viability without parasites
# [10] = differential killing of epithelial or mesenchymal cells, primary screen, imaging, PC-3E GFP, TEM4-18 mCherry, co-culture (AID 1345086); settings: imaging cell counts, at 1 µM; for red/green cell ratio (normalised): actives lie on both sides;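 on all read-outs here: cells exposed to compound for 72 h before imaging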;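 on red/green cell ratio (normalised): normalised mesenchymal count divided by normalised epithelial count so high means epithelial killing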
# [11] = system: Aerobactin synthetase IucA (Klebsiella pneumoniae hvKP1); experiment: Biochemical IucA enzyme inhibition primary screen of the Spectrum library (AID 1346200; call rule not given here;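 further: 100% = wells without compound and 0% = wells lacking enzyme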); settings: malachite green pyrophosphate, A620, at 8 µM, stronger effect = lower value
# [12] = growth inhibition of DIPG glioma cells, dose response, cell-based, SU-DIPG-XVII, MIPE5.0, CellTiter-Glo, qHTS (AID 1347060; cut-off not given, nearly all actives have AC50 up to about 26 µM); settings: SU-DIPG-XVII viability, CellTiter-Glo ATP luminescence
# [13] = growth inhibition of DIPG glioma cells, dose response, cell-based, JHH-DIPG-1, MIPE4.0, CellTiter-Glo, qHTS (AID 1347062; cut-off not given, nearly all actives have AC50 up to about 27 µM); settings: JHH-DIPG-1 viability, CellTiter-Glo ATP luminescence
# [14] = growth inhibition of DIPG glioma cells, dose response, cell-based, SU-DIPG-XIII, MIPE5.0, CellTiter-Glo, qHTS (AID 1347064; cut-off not given, nearly all actives have AC50 up to about 23 µM); settings: SU-DIPG-XIII viability, CellTiter-Glo ATP luminescence
# [15] = viability loss in pontine glioma line – cell-based, SU-DIPG-XXV, MIPE5.0, CellTiter-Glo, qHTS, dose response (AID 1347065; cut-off not given, nearly all actives have AC50 up to about 26 µM;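 further: cells exposed to compound for 48 hours before ATP readout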); settings: CellTiter-Glo ATP luminescence
# [16] = SU-DIPG-VI glioma cell viability, MIPE4.0 library, CellTiter-Glo luminescence, qHTS (AID 1347066; cut-off not given, nearly all actives have AC50 up to about 30 µM;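 further: cells exposed to compound for 48 hours before readout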); settings: CellTiter-Glo ATP luminescence
# [17] = sensitizers of A549 cells to miR-34 induction, primary screen, imaging, A549 dox-inducible miR-34, nuclei and caspase counts (AID 1347080;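 active means compounds whose cell count with miR-34 switched on is under 0.7 times the count with it off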); settings: A549 miR-34 inducible, Hoechst nuclei count, 48 h
# [18] = biological target: Mitogen-activated protein kinase 7 (Homo sapiens) (UniProt Q13164); experiment: ERK5 transactivation activators in reporter cells, primary screen, cell-based, HTS (AID 1508626;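 active means luciferase signal above three times the same-plate solvent-only control wells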;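 further: luciferase driven by Gal4-ERK5 fusion binding five Gal4 sites before minimal TATA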); settings: HeLa Gal4-ERK5 transactivation, 18 h, at 5 µM, stronger effect = higher value
# Chain of Mitogen-activated protein kinase 7 (Homo sapiens) (Q13164 whole entry, looked up, the tested form may be a part): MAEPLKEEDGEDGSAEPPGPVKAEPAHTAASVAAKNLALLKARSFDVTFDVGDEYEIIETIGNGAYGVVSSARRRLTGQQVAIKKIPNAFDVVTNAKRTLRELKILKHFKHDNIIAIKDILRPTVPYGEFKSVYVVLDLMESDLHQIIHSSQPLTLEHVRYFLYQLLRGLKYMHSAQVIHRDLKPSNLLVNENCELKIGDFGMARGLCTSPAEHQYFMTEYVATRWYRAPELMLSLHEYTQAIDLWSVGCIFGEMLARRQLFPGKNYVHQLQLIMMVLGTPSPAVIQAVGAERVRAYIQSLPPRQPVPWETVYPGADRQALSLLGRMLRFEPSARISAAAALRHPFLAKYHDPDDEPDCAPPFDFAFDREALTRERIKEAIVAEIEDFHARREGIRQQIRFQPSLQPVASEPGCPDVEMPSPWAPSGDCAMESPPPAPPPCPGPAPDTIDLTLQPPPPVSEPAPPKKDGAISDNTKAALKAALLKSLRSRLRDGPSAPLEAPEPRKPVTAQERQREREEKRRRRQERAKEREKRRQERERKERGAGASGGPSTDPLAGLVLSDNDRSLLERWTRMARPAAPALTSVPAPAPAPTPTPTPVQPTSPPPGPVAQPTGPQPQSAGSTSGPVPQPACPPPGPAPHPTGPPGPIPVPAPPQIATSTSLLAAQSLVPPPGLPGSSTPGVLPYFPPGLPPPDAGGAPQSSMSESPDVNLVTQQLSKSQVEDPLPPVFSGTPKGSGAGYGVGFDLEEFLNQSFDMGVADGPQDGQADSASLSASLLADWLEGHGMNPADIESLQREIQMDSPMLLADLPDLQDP
# [19] = JHH-DIPG-1 glioma cell viability, MIPE5.0 library, CellTiter-Glo luminescence, qHTS (AID 1347067; cut-off not given, nearly all actives have AC50 up to about 26 µM;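 further: cells exposed to compound for 48 hours before readout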); settings: JHH-DIPG-1 glioma viability, CellTiter-Glo ATP luminescence
# [20] = measured here: epithelial PC-3E GFP cell survival
# [21] = measured here: mesenchymal TEM4-18 mCherry cell survival
# [22] = measured here: relative caspase fold change +Dox/-Dox
# [23] = measured here: total cells with miR-34 induction, stronger effect = lower value
# [24] = measured here: total cells without miR-34 induction
compound,measurement,setting,value
C#CC1(O)CCC2C3CCC4=CC(=O)CCC4(C)C3CCC21C (stereo not given),inhibition,[1],4.95%
same,score,[2],0.22
same,rescue above control,[3],3.19
same,cytochrome c release ratio,[4],0.95
same,inhibition of aggregation,[5],63.6%
same,glutamate uptake change,[6],12.9%
same,inclusion score,[7],2
same,aggregation suppression score,[8],1.19
same,parasite load remaining,[9],62% (inactive) and 21.3% (inactive)
same,viability,[9],93.9% and 81%
same,red/green cell ratio (normalised),[10],0.77 (inactive)
same,normalised cell number,[10]; [20],1.21
same,normalised cell number,[10]; [21],0.93
same,activity remaining,[11],112% (inactive)
same,outcome,[12],inactive
same,outcome,[13],inactive
same,outcome,[14],inactive
same,outcome,[15],inactive
same,outcome,[16],inactive
same,fold change,[17]; stronger effect = lower value,0.935 (inactive)
same,fold change,[17]; [22],2.1
same,cell count,[17]; [23],10400
same,cell count,[17]; [24],11100
C[N+](C)(C)CC(=O)[O-],inhibition,[1],4.44%
same,score,[2],1.09
same,rescue above control,[3],5.21
same,cytochrome c release ratio,[4],1.34
same,inhibition of aggregation,[5],61.8%
same,glutamate uptake change,[6],21.6%
same,inclusion score,[7],2
same,aggregation suppression score,[8],0.998
same,parasite load remaining,[9],57.1% (inactive) and 50.8% (inactive)
same,viability,[9],76.9% and 89.4%
same,red/green cell ratio (normalised),[10],1.27 (inactive)
same,normalised cell number,[10]; [20],1.09
same,normalised cell number,[10]; [21],1.39
same,activity remaining,[11],124% (inactive)
same,fold change,[17]; stronger effect = lower value,0.862 (inactive)
same,fold change,[17]; [22],4.05
same,cell count,[17]; [23],11400
same,cell count,[17]; [24],13200
Nc1ncn[nH]1,red/green cell ratio (normalised),[10],1.3 (inactive)
same,normalised cell number,[10]; [20],0.82
same,normalised cell number,[10]; [21],1.07
same,activity remaining,[11],92.7% (inactive)
same,luciferase signal,[18],24 AU (inactive)
COC[C@]12CN(C=O)C3[C@@H]4[C@H](OC)C1[C@]3(C1CC3(O)C(OC)C(O)C4(OC(C)=O)C1C3OC(=O)c1ccccc1)[C@@H](OC)C[C@H]2O (stereo not given in full),red/green cell ratio (normalised),[10],1 (inactive)
same,normalised cell number,[10]; [20],1.06
same,normalised cell number,[10]; [21],1.06
same,activity remaining,[11],118% (inactive)
C[C@H]1C[C@@H](O)[C@]2(O)[C@@]13CC(=O)OC[C@@]2(C)[C@](C)(O)C(=O)C3,red/green cell ratio (normalised),[10],1.18 (inactive)
same,normalised cell number,[10]; [20],0.96
same,normalised cell number,[10]; [21],1.13
same,activity remaining,[11],127% (inactive)
same,luciferase signal,[18],188 AU (inactive)
N#CC(O[C@@H]1O[C@H](CO[C@@H]2O[C@H](CO)[C@@H](O)[C@H](O)[C@H]2O)[C@@H](O)[C@H](O)[C@H]1O)c1ccccc1 (stereo not given in full),inhibition,[1],3.65%
same,score,[2],1.42
same,rescue above control,[3],-2.1
same,cytochrome c release ratio,[4],1.2
same,inhibition of aggregation,[5],36.6%
same,glutamate uptake change,[6],14%
same,inclusion score,[7],2
same,aggregation suppression score,[8],1.51
same,parasite load remaining,[9],116% (inactive)
same,viability,[9],70.2%
same,red/green cell ratio (normalised),[10],1 (inactive)
same,normalised cell number,[10]; [20],0.94
same,normalised cell number,[10]; [21],0.94
same,activity remaining,[11],123% (inactive)
same,outcome,[14],inactive
same,outcome,[19],inactive
CCN1C[C@@]2(COC)C3[C@@H](OC)[C@H]4[C@@H]1[C@]3(C(OC)C[C@H]2O)C1C[C@@]2(O)[C@H](OC(=O)c3ccccc3)C1[C@]4(OC(C)=O)[C@@H](O)[C@@H]2OC (stereo not given in full),inhibition,[1],-1.76%
same,score,[2],0.9
same,rescue above control,[3],-1.73
same,cytochrome c release ratio,[4],0.91
same,inhibition of aggregation,[5],65.4%
same,glutamate uptake change,[6],9.78%
same,inclusion score,[7],2
same,aggregation suppression score,[8],1.1
same,parasite load remaining,[9],85.5% (inactive) and 32.5% (inactive)
same,viability,[9],79.4% and 105%
same,red/green cell ratio (normalised),[10],1.07 (inactive)
same,normalised cell number,[10]; [20],1.01
same,normalised cell number,[10]; [21],1.07
same,activity remaining,[11],113% (inactive)
same,fold change,[17]; stronger effect = lower value,0.875 (inactive)
same,fold change,[17]; [22],3.63
same,cell count,[17]; [23],11000
same,cell count,[17]; [24],12600
C[N+]1(C)CCc2cc3c(cc2[C@H]1C1OC(=O)c2c1ccc1c2OCO1)OCO3 (stereo not given in full),red/green cell ratio (normalised),"[10]; counts scaled to control wells, 1 = unselective",0.88 (inactive)
same,normalised cell number,[10]; [20],1.35
same,normalised cell number,[10]; [21],1.18
same,activity remaining,[11],129% (inactive)
Cc1c(O)c(O)cc2c1CC=C1[C@@]2(C)CC[C@@]2(C)C3C[C@](C)(C(=O)O)CC[C@]3(C)CC[C@]12C (stereo not given in full),red/green cell ratio (normalised),[10],0.65 (inactive)
same,normalised cell number,[10]; [20],0.64
same,normalised cell number,[10]; [21],0.41
same,activity remaining,[11],103% (inactive)
CN1C2C[C@H](OC(=O)[C@H](CO)c3ccccc3)C[C@H]1[C@@H](O)C2,red/green cell ratio (normalised),[10],0.94 (inactive)
same,normalised cell number,[10]; [20],1.1
same,normalised cell number,[10]; [21],1.03
same,activity remaining,[11],109% (inactive)
same,fold change,[17]; stronger effect = lower value,0.908 (inactive)
same,fold change,[17]; [22],0.859
same,cell count,[17]; [23],8730
same,cell count,[17]; [24],9620
